Counter-ions that a name gives are not always drawn. ± gives the standard deviation of the averaged measurements.
Tests used:
Test in all cases: growth (OD600 after 10 h); higher = more growth (less inhibition)
[1] = tested on: E. coli TESEC Alr+ wild-type control; conditions: compound 0.1 mM; raw OD600 reference: median of DMSO wells 0.241, cell-free background 0.041
Experimental: (§1)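 TESEC Mtb Alr E. coli, or the Alr+ wild-type control, in 384-well plates with Prestwick library compounds at 0.1 mM and 1% DMSO, across arabinose induction levels of 1E3 to 1E7 nM. Growth is read as OD600 after 10 h at 37 °C in triplicate biological replicates.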

E. coli TESEC Mtb Alr [2] = conditions: compound 0.1 mM
Experimental: as §1

E. coli TESEC Mtb Asd = conditions: compound 0.1 mM
Experimental: (§2)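 TESEC E. coli strains in which the native enzyme is deleted and replaced by arabinose-inducible Mtb Asd, DapB, CysH or TrpD, each grown in its selective medium. Strains were screened against the Prestwick library at 0.1 mM and 1% DMSO in 384-well format at low and high arabinose induction. Growth is read as OD600 after 10 h in triplicate.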

E. coli TESEC Mtb DapB = conditions: compound 0.1 mM
Experimental: as §2

[3] = tested on: E. coli TESEC Alr+ wild-type control; conditions: compound 0.1 mM; raw OD600 reference: median of DMSO wells 0.49, cell-free background 0.052
Experimental: (§3)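 TESEC Mtb Alr E. coli (ΔaraC ΔtolC ΔentC Δalr ΔdadX, arabinose-inducible Mtb Alr) or the Alr+ wild-type control strain, grown in defined M9-fructose medium without D-alanine in 96-well plates with Prestwick library compounds at 0.1 mM and 1% DMSO. Low Alr induction is 0.1 µM arabinose and high induction is 10 mM arabinose.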

E. coli TESEC Mtb Alr [4] = conditions: compound 0.1 mM; remark: listed apart in the source
Experimental: as §3

[5] = arabinose 1000 nM, raw OD600 reference: median of DMSO wells 0.294, cell-free background 0.041
[6] = arabinose 10000 nM, raw OD600 reference: median of DMSO wells 0.264, cell-free background 0.041
[7] = arabinose 100000 nM, raw OD600 reference: median of DMSO wells 0.201, cell-free background 0.041
[8] = arabinose 1000000 nM, raw OD600 reference: median of DMSO wells 0.193, cell-free background 0.041
[9] = arabinose 10000000 nM, raw OD600 reference: median of DMSO wells 0.146, cell-free background 0.041
[10] = arabinose induction (level): High, raw OD600 reference: median of DMSO wells 0.331, cell-free background 0.041
[11] = arabinose induction (level): Low, raw OD600 reference: median of DMSO wells 0.417, cell-free background 0.041
[12] = arabinose induction (level): High, raw OD600 reference: median of DMSO wells […], cell-free background 0.041
[13] = arabinose induction (level): Low, raw OD600 reference: median of DMSO wells 0.227, cell-free background 0.041
[14] = arabinose 100 nM, raw OD600 reference: median of DMSO wells 0.413, cell-free background 0.052
[15] = arabinose 10000000 nM, raw OD600 reference: median of DMSO wells […], cell-free background 0.052

Compound | growth [1] | growth (E. coli TESEC Mtb Alr [2]; [5]) | growth (E. coli TESEC Mtb Alr [2]; [6]) | growth (E. coli TESEC Mtb Alr [2]; [7]) | growth (E. coli TESEC Mtb Alr [2]; [8]) | growth (E. coli TESEC Mtb Alr [2]; [9]) | growth (E. coli TESEC Mtb Asd; [10]) | growth (E. coli TESEC Mtb Asd; [11]) | growth (E. coli TESEC Mtb DapB; [12]) | growth (E. coli TESEC Mtb DapB; [13]) | growth [3] | growth (E. coli TESEC Mtb Alr [4]; [14]) | growth (E. coli TESEC Mtb Alr [4]; [15])
CCOC(=O)c1cncn1[C@H](C)c1ccccc1 [Etomidate] | 0.202 ± 0.0032 | 0.244 ± 0.0088 | 0.275 ± 0.013 | 0.214 ± 0.03 | 0.181 ± 0.01 | 0.14 ± 0.0078 | 0.43 ± 0.029 | 0.378 ± 0.076 | 0.225 ± 0.019 | 0.228 ± 0.013 | 0.397 ± 0.013 | 0.41 ± 0.0073 | 0.341 ± 0.0035
NCC1(CC(=O)O)CCCCC1 [Gabapentin] | 0.255 ± 0.0094 | 0.324 ± 0.013 | 0.281 ± 0.011 | 0.215 ± 0.021 | 0.184 ± 0.003 | 0.156 ± 0.0041 | 0.478 ± 0.023 | 0.399 ± 0.044 | 0.215 ± 0.016 | 0.278 ± 0.045 | 0.565 ± 0.076 | 0.401 ± 0.02 | 0.325 ± 0.022
COc1ccc(OC)c(C(O)C(C)N)c1 (stereo unspecified) [Methoxamine hydrochloride] | 0.241 ± 0.0052 | 0.292 ± 0.0063 | 0.27 ± 0.005 | 0.212 ± 0.024 | 0.187 ± 0.003 | 0.148 ± 0.0068 | 0.272 ± 0.074 | 0.409 ± 0.021 | 0.223 ± 0.033 | 0.222 ± 0.028 | 0.458 ± 0.037 | 0.413 ± 0.011 | 0.334 ± 0.023
CC(C)(N)Cc1ccccc1 [Phentermine hydrochloride] | 0.232 ± 0.0076 | 0.288 ± 0.017 | 0.273 ± 0.0063 | 0.199 ± 0.033 | 0.193 ± 0.0084 | 0.138 ± 0.0031 | 0.318 ± 0.043 | 0.297 ± 0.017 | 0.206 ± 0.021 | 0.233 ± 0.014 | 0.603 ± 0.13 | 0.413 ± 0.014 | 0.36 ± 0.0095
CCCC[N+]1(C)[C@@H]2CC(OC(=O)[C@H](CO)c3ccccc3)C[C@H]1[C@@H]1O[C@@H]12 (stereo partly specified) [Butylscopolammonium (n-) bromide] | 0.225 ± 0.0045 | 0.296 ± 0.012 | 0.2707 ± 0.0023 | 0.189 ± 0.01 | 0.185 ± 0.0011 | 0.132 ± 0.0029 | 0.372 ± 0.073 | 0.412 ± 0.034 | 0.216 ± 0.011 | 0.232 ± 0.015 | – | 0.405 ± 0.0075 | 0.338 ± 0.021
CN1[C@@H]2CC[C@H]1C[C@@H](OC1c3ccccc3CCc3ccccc31)C2 [Deptropine citrate] | 0.046 ± 0.0008 | 0.041 ± 0.0014 | 0.03993 ± 0.00025 | 0.043 ± 0.001 | 0.0411 ± 0.0015 | 0.04267 ± 0.00021 | 0.0939 ± 0.05 | 0.0858 ± 0.012 | 0.0744 ± 0.011 | 0.069 ± 0.01 | – | 0.392 ± 0.0043 | 0.0701 ± 0.03
CN(C)C(=O)Oc1cc(OC(=O)N(C)C)cc(C(O)CNC(C)(C)C)c1 (stereo unspecified) [Bambuterol hydrochloride] | 0.22 ± 0.0079 | 0.266 ± 0.04 | 0.273 ± 0.0062 | 0.232 ± 0.02 | 0.193 ± 0.006 | 0.141 ± 0.0068 | 0.328 ± 0.026 | 0.39 ± 0.047 | 0.193 ± 0.02 | 0.211 ± 0.025 | – | 0.405 ± 0.011 | 0.342 ± 0.015
CN(C)C(=O)Oc1ccc[n+](C)c1 [Pyridostigmine iodide] | 0.248 ± 0.011 | 0.305 ± 0.0085 | 0.25 ± 0.0086 | 0.253 ± 0.012 | 0.181 ± 0.0086 | 0.138 ± 0.0049 | 0.335 ± 0.049 | 0.434 ± 0.076 | 0.195 ± 0.017 | 0.221 ± 0.0064 | – | 0.404 ± 0.017 | 0.355 ± 0.0089
CCN(C)C(=O)Oc1cccc([C@H](C)N(C)C)c1 [Rivastigmine] | 0.243 ± 0.0069 | 0.293 ± 0.004 | 0.302 ± 0.0098 | 0.213 ± 0.02 | 0.19 ± 0.021 | 0.156 ± 0.0029 | 0.325 ± 0.068 | 0.343 ± 0.067 | 0.188 ± 0.01 | 0.281 ± 0.04 | – | 0.418 ± 0.0056 | 0.342 ± 0.016
NC(=O)OCCCc1ccccc1 [Phenprobamate] | 0.219 ± 0.0026 | 0.274 ± 0.0083 | 0.258 ± 0.011 | 0.183 ± 0.018 | 0.192 ± 0.012 | 0.138 ± 0.0065 | 0.31 ± 0.11 | 0.323 ± 0.063 | 0.197 ± 0.023 | 0.215 ± 0.024 | – | 0.421 ± 0.011 | 0.352 ± 0.02
Cc1cccc(C)c1NC1=NCCCS1 [Xylazine] | 0.236 ± 0.0094 | 0.284 ± 0.0052 | 0.247 ± 0.0072 | 0.208 ± 0.029 | 0.169 ± 0.0055 | 0.137 ± 0.006 | 0.298 ± 0.051 | 0.34 ± 0.11 | 0.209 ± 0.016 | 0.226 ± 0.022 | – | 0.424 ± 0.0078 | 0.352 ± 0.023
C[C@]12CCC(=O)C=C1C=C[C@@H]1[C@@H]2CC[C@@]2(C)[C@H]1CC[C@@]2(O)CCC(=O)O [Canrenoic acid potassium salt] | 0.227 ± 0.01 | 0.275 ± 0.025 | 0.237 ± 0.019 | 0.16 ± 0.0057 | 0.163 ± 0.0033 | 0.15 ± 0.0017 | 0.214 ± 0.052 | 0.341 ± 0.03 | 0.196 ± 0.012 | 0.211 ± 0.031 | – | 0.407 ± 0.0047 | 0.264 ± 0.011
CCC1(C)CC(=O)NC(=O)C1 [Bemegride] | 0.237 ± 0.0029 | 0.299 ± 0.023 | 0.253 ± 0.00095 | 0.227 ± 0.039 | 0.191 ± 0.0055 | 0.135 ± 0.0098 | 0.318 ± 0.043 | 0.46 ± 0.0049 | 0.2 ± 0.0046 | 0.23 ± 0.013 | – | 0.4 ± 0.019 | 0.363 ± 0.02
C[C@@]12N[C@@H](Cc3ccccc31)c1ccccc12 [(-)-MK 801 hydrogen maleate] | 0.226 ± 0.014 | 0.29 ± 0.013 | 0.247 ± 0.0096 | 0.138 ± 0.0052 | 0.113 ± 0.0073 | 0.132 ± 0.0029 | 0.244 ± 0.014 | 0.514 ± 0.039 | 0.213 ± 0.036 | 0.221 ± 0.018 | – | 0.412 ± 0.017 | 0.2863 ± 0.0016
CC(N)C(O)c1ccccc1 (stereo unspecified) [Phenylpropanolamine hydrochloride] | 0.26 ± 0.0031 | 0.298 ± 0.0047 | 0.254 ± 0.0066 | 0.229 ± 0.045 | 0.19 ± 0.011 | 0.148 ± 0.0054 | 0.399 ± 0.022 | 0.433 ± 0.067 | 0.189 ± 0.009 | 0.226 ± 0.025 | – | 0.404 ± 0.016 | 0.345 ± 0.015
CN[C@@H]1[C@@H](O)[C@@H](O[C@@H]2[C@@H](O)[C@H](O[C@H]3O[C@H](CN)CC[C@H]3N)[C@@H](N)C[C@H]2N)OC[C@]1(C)O.CN[C@@H]1[C@@H](O)[C@@H](O[C@@H]2[C@@H](O)[C@H](O[C@H]3O[C@H]([C@@H](C)N)CC[C@H]3N)[C@@H](N)C[C@H]2N)OC[C@]1(C)O.CN[C@@H]1[C@@H](O)[C@@H](O[C@@H]2[C@@H](O)[C@H](O[C@H]3O[C@H]([C@@H](C)NC)CC[C@H]3N)[C@@H](N)C[C@H]2N)OC[C@]1(C)O [Gentamicine sulfate] | 0.0458 ± 0.00049 | 0.04643 ± 0.00025 | 0.0414 ± 0.00061 | 0.0505 ± 0.0026 | 0.0448 ± 0.00064 | 0.075 ± 0.001 | 0.134 ± 0.021 | 0.0693 ± 0.0051 | 0.21 ± 0.067 | 0.112 ± 0.0046 | – | 0.191 ± 0.13 | 0.0981 ± 0.037

— the supplement of paper PMC9262897, “Low-cost anti-mycobacterial drug discovery using engineered E. coli” (Nature Communications, 2022)
